We go through 22 compounds from PubChem BioAssay (NCATS).

Results filed as inconclusive are left out. Where a call stands in place of a potency, no number is given. A number with no mark means an inactive call. The source made the active and inactive calls. The call rests on the fitted dose curve; in most records, active means well fitted cell-killing curve with a large enough effect; inconclusive means small, poorly fitted or top-dose-only effect, or effect the other way; inactive means flat fitted curve, though single readings scatter.

For the experiment, the system named is C33A. Kind of experiment: Primary qHTS to identify gynecologic anti-cancer compounds using libraries of approved drugs and bioactive compounds (AID 1345084). Further: nearly all actives have a fitted effect of over 55% in size. The note with it: Gynecologic cancer cell panel viability, ATPlite luminescence, 48 h; series mostly up to 57.5 µM. The essentials:
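Measured: luminescence after ATPlite addition (15 min, RT). Exposure: 48 h, 37 C, 5% CO2.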
As to `OCC1OC(Oc2cc(O)cc(/C=C/c3ccc(OC4OC(CO)C(O)C(O)C4O)cc3O)c2)C(O)C(O)C1O` (configuration not stated), the Potency entry is “inactive”.

Turning to `C[C@@H]1O[C@@H](O[C@H]2[C@H](O[C@H]3[C@H](O[C@H]4CC[C@@]5(C)C(CC[C@]6(C)C5CC=C5[C@@H]7CC(C)(C)CC(=O)[C@]7(C)CC[C@]56C)[C@@]4(C)CO)O[C@H](C(=O)O)[C@@H](O)[C@@H]3O)O[C@H](CO)[C@H](O)[C@@H]2O)[C@H](O)[C@H](O)[C@H]1O` (some centres not stated), the activity change, negative = cytotoxicity is 0.189% [at 11.6 µM]. In the case of `CC(O)C/C=C/C=C/C(=O)OC1C=C2COC(=O)C2(O)C2(C)CCCC(C)(C)C12` (configuration not stated), the Potency result is “inactive”.

Consider `C[C@@H]1O[C@@H](O[C@H]2[C@H](O)[C@@H](O[C@@H]3O[C@H](CO)[C@H](O)[C@H](O)[C@H]3O)[C@H](O[C@H]3CC[C@@]4(C)C(CC[C@]5(C)C4CC=C4[C@@H]6CC(C)(C)CC[C@]6(C(=O)O[C@@H]6O[C@H](CO)[C@@H](O)[C@H](O)[C@H]6O)CC[C@]45C)C3(C)C)O[C@@H]2C(=O)O)[C@H](O)[C@H](O)[C@H]1O` (some centres not stated), for which the activity change, negative = cytotoxicity was 1.15% [at 11.6 µM]. With `COc1ccnc(CCc2nc3ncccc3[nH]2)c1`, the Potency entry is “inactive”.

In the case of `CC(=O)O[C@@H]1[C@H](O[C@@H]2OC[C@](O)(CO)[C@H]2O)[C@@H](O[C@@H]2O[C@@H](C)[C@H](O)[C@@H](O[C@@H]3O[C@H](CO)[C@@H](O)[C@H](O)[C@H]3O)[C@H]2O)[C@H](OC(=O)[C@]23CCC(C)(C)C[C@H]2C2=CCC4[C@@]5(C)C[C@H](O)[C@H](O[C@@H]6O[C@H](C(=O)O)[C@@H](O)[C@H](O)[C@H]6O)[C@@](C)(C(=O)O)C5CC[C@@]4(C)[C@]2(C)CC3)O[C@@H]1C` (some centres not stated), the activity change, negative = cytotoxicity was -1.36% [at 6.55 µM]. `CC(C)CC(=O)O[C@@H]1O[C@H](CO)[C@@H](O[C@H]2O[C@H](C)[C@@H](N[C@H]3C=C(CO)[C@@H](O[C@H]4O[C@H](CO)[C@@H](O[C@H]5O[C@H](CO)[C@@H](O[C@H]6O[C@H](CO)[C@@H](O)[C@H](O)[C@H]6O)[C@H](O)[C@H]5O)[C@H](O)[C@H]4O)[C@H](O)[C@H]3O)[C@H](O)[C@H]2O)[C@H](O)[C@H]1O`: the activity change, negative = cytotoxicity was 5.03% [at 11.6 µM]. Consider `NC[C@H]1CCC[C@@H](CNC(=O)[C@@H](Cc2c[nH]c3ccccc23)NC(=O)N2CCC3(C=Cc4ccccc43)CC2)C1`, for which the Potency entry is “inactive”. On the same count and under the same terms, under `CC1CCC2(C)CCC3(C)C(=CCC4C5(C)CCC(O)C(C)(C(=O)O)C5CCC43C)C2C1C` (configuration not stated) stands “inactive”; under `C[C@@H]1O[C@@H](O[C@H]2[C@@H]3C=CO[C@@H](O[C@@H]4O[C@H](CO)[C@@H](O)[C@H](O)[C@H]4O)[C@@H]3[C@@]3(CO)O[C@@H]23)[C@H](O)[C@H](O)[C@H]1OC(=O)/C=C/c1ccc(O)cc1`, “inactive”; under `CC(CC12CCCN1C(=O)C1CCCN1C2=O)OC(N)=O` (configuration not stated), “inactive”. The same measure, in the same setting: under `CC/C=C\C(O)C(O)C1=C(C)C(=O)C2(O1)C(=O)NC(OC)(C(=O)c1ccccc1)C2O` (configuration not stated) stands “inactive”; under `COc1c2cc(c(O)c1OC)CCCCC(O)CCc1ccc(O)c-2c1` (configuration not stated), “inactive”.

As for `CC1CC(=O)[C@]2(O)C(C(=O)OCCc3ccc(O)cc3)=CO[C@@H](O[C@@H]3O[C@H](CO)[C@@H](O)[C@H](O)[C@H]3O)[C@H]12` (some centres not stated), the Potency entry was “inactive”. Still for that read-out and setting: then `COC(=O)C1=CO[C@@H](O[C@@H]2O[C@H](CO)[C@@H](O)[C@H](O)[C@H]2O)C2C1CC(O)C2C` (some centres not stated), with “inactive”; and `CC(=O)OC[C@]12[C@H](OC(C)=O)[C@H](OC(=O)c3ccccc3)[C@@H]3[C@@H](OC(C)=O)[C@]1(OC3(C)C)[C@H](C)C[C@H](OC(=O)c1ccccc1)[C@@H]2OC(=O)c1ccccc1`, with “inactive”.

Consider `C[C@]1(C2CCCC2)Cc2cc(OCC(=O)O)c(Cl)c(Cl)c2C1=O`, for which the Potency result is “inactive”. Same read-out and setting: then `CC(NC(=O)c1ccccc1N)C(=O)O` (configuration not stated), with “inactive”. For `O=C(Nc1ccn(Cc2c(F)cccc2C(F)(F)F)n1)c1c(F)cccc1F`, the activity change, negative = cytotoxicity is 3.35% [at 11.6 µM]. Regarding `O=C(OC(C(F)(F)F)C(F)(F)F)N1CCN(Cc2cccc(Oc3ccccc3)c2)CC1`, the Potency result was “inactive”. On the same count and under the same terms, under `C[C@H]1CC[C@@]2(OC1)O[C@H]1CC3C4CC[C@H]5C[C@@H](O)CC[C@]5(C)C4CC(=O)[C@]3(C)[C@H]1[C@@H]2C` (some centres not stated) stands “inactive”; under `Cc1oc(S(=O)(=O)N2CCCCC2)cc1NC(=O)Nc1ccccc1`, “inactive”.
